Article PMC5540273 (PLoS ONE, 2017)

Key:
Settings in all cases: concentration: 1 μM, replicates: in singlicate; n = 1
PKAC-alpha = tested on: T1, PKAC-alpha
T1 construct: gene PRKACA

PKAC-beta = tested on: T2, PKAC-beta
T2 construct: gene PRKACB

PKMYT1 = tested on: PKMYT1
PKN1 = tested on: PKN1
PKN2 = tested on: PKN2
PLK2 = tested on: PLK2
PLK3 = tested on: PLK3
PLK4 = tested on: PLK4
PRKCD = tested on: PRKCD
PLK1 = tested on: PLK1
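Also: KINOMEscan kinase panel screen.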

| Compound | %Inh (PKAC-alpha) [%] | %Inh (PKAC-beta) [%] | %Inh (PKMYT1) [%] | %Inh (PKN1) [%] | %Inh (PKN2) [%] | %Inh (PLK2) [%] | %Inh (PLK3) [%] | %Inh (PLK4) [%] | %Inh (PRKCD) [%] | %Inh (PLK1) [%] |
| --- | --- | --- | --- | --- | --- | --- | --- | --- | --- | --- |
| COc1cc2ncn(-c3cc(OCCCc4ccccc4)c(C(N)=O)s3)c2cc1OC [GSK205189] | 0 | 5 | 0 | 0 | 16 | 98.2 | 92.3 | 0 | 0 |  |
| CCS(=O)c1ccc(-c2coc3ccc(-c4nnc(C)o4)cc23)cc1 (stereo not drawn) | 0 | 18 | 0 | 0 | 16 | 0 | 14 | 5 | 4 | 0 |
| COc1cc(Nc2ccnc3ccc(C(F)(F)F)cc23)cc(OC)c1OC [GW577382] | 14 | 4 | 6 | 0 | 0 | 0 | 0 | 50 | 15 | 12 |
| COc1cc(OC)cc(-c2cc3cnc(N)nc3nc2NC(=O)NC(C)(C)C)c1 | 0 | 0 | 0 | 0 | 22 | 0 | 0 | 0 | 0 | 0 |
